Bioassay records as filed in PubChem.
Most compounds without a hit are left out; they make up all but 3.5% or so of the library.
GPR151 activ = activators of human GPR151; Q8TDV0; PathHunter beta-arrestin GPR151 cells, luminescence; activation, % at 11.2 µM; 650,000 tested, 1% active; in the data active = activation above about 4.9%;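 also: 0% = median of compound wells and 100% = cells with positive control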
TEAD-YAP block = TEAD-YAP interaction inhibition; inhibition, % at 9.12 µM; HEK-TIYL cells, TEAD-Gal4/YAP UAS-luciferase luminescence; 640,000 tested, 1.4% active; AID 1259422; in the data active = inhibition above about 32%;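 also: 0% = median of test compound wells and 100% = reference inhibitor wells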
MITF primary = blocks human microphthalmia-associated transcription factor. AlphaScreen MITF homodimerization, bead proximity signal. inhibition, % at 2.6 µM. 650,000 tested, 0.91% active. AID 1259374; in the data active = inhibition above about 50%;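 also: 0% = vehicle wells with protein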
Target sequence (O75030 whole entry, looked up): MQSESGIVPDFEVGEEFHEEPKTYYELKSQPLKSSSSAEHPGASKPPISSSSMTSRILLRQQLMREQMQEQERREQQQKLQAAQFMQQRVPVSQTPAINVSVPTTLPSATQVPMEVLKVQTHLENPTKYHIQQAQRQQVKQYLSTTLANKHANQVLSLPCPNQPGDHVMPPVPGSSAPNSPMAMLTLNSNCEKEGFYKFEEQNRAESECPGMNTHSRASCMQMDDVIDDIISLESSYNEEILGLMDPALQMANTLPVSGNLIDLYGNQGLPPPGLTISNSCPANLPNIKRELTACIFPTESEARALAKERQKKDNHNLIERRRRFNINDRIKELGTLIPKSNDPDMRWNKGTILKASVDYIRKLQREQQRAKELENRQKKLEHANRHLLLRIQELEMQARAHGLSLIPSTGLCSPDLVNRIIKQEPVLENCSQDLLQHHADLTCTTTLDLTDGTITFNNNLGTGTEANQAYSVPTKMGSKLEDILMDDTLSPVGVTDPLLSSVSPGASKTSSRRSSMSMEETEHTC
FBW7 act = activators of human E3 ligase FBW7 | AlphaScreen FBW7–phospho-cyclin E peptide binding, activator screen | AID 1259310 | normalized activity (activation), % at 26.1 µM | 650,000 tested, 0.13% active; in the data active = normalized activity above about 1.9%;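 also: purified mutant Fbw7 with reduced substrate affinity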
Active calls of the source: *.

SMILES | GPR151 activ | TEAD-YAP block | MITF primary | FBW7 act
COC(=O)c1ccc(SCC2CCCO2)c([N+](=O)[O-])c1 (stereo not given) | 2 | -20 | 4 | 0
CCOC(=O)c1nc(Nc2ccc(OCC)cc2)c2ccccc2n1 | 1 | 2 | 17 | 0
CCOc1cccc(C(=O)Nc2ccc(Br)cn2)c1 | 1 | -22 | -3 | 0
CCOC(=O)c1sc(NC(=O)c2ccco2)c(SC#N)c1C | -1 | 34* | 5 | 0
COc1ccc(/C=C2/SC(N)=NC2=O)c(OC)c1 | -1 | 5 | 10 | 0
COc1ccc(C(=O)Nc2sc3c(c2C#N)CCC3)cc1 | 0 | 37* | 0 | 0
COc1cc(CNCC(C)C)cc(Cl)c1OC | 0 | 2 | 20 | 1
Cc1cccc(-n2ncc3c(N4CC(C)OC(C)C4)ncnc32)c1 (stereo not given) | 0 | -26 | -7 | 0
CS(=O)(=O)c1ccc2c(c1)SC1=NC(C(F)(F)F)(C(F)(F)F)NC(=O)N12 | 0 | 0 | 1 | 0
O=C(N/N=C/c1ccc(O)c(O)c1O)c1ccccn1 | -3 | -42 | 108* | -1
Cc1ccccc1-n1c(C)cc(/C=C2/C(=N)N3C=CSC3=NC2=O)c1C | -1 | 97* | -4 | 0
COC(=O)c1ccc2c(c1)C(=O)/C(=C/c1cccc(OC)c1)O2 | 0 | -3 | 1 | 0
O=C(COc1cc(Cl)c(Cl)cc1Cl)Nc1nccs1 | -1 | 59* | 4 | 0
COc1ccc(OC)c(NS(=O)(=O)c2ccc([N+](=O)[O-])cc2)c1 | -1 | 4 | -4 | 0
O=C(Nc1onc2c1CCC2)c1ccc2ccccc2c1 | 0 | -26 | -9 | 0
CCn1c(N2CCC(C(=O)NC3CCN(Cc4ccccc4)CC3)CC2)nc2ccccc21 | 0 | 39* | 9 | 0
O=c1c2sc(=S)n(-c3ccccc3)c2nc(SCc2nc3ccccc3[nH]2)n1-c1ccccc1 | -2 | 33* | -7 | 0
O=C(NCCc1ccccc1)c1ccc(OC2CCN(C(=O)c3ccsc3)CC2)cc1 | -1 | 1 | 8 | 0
O=[N+]([O-])c1ccc(Oc2cccc3cccnc23)c2ccncc12 | -1 | -5 | 11 | -1
CN(Cc1ccccc1)C1CCN(Cc2ccccn2)CC1 | 4 | 7 | 41 | 0
COc1cc(Nc2cc(C)nc(NCc3ccc4c(c3)OCO4)n2)cc(OC)c1OC | 4 | 43* | 16 | 1
COc1ccc2[nH]c3nc4cc(C)c(C)cc4nc3c2c1 | 0 | 43* | -3 | 0
CC1CCc2c(sc(NC(=O)Cn3c(=O)cnc4ccccc43)c2C#N)C1 (stereo not given) | 4 | 2 | -16 | 0
COc1ccc(N2C(N)=C(C#N)C(c3ccccc3)C3=C2CCCC3=O)cc1 (stereo not given) | 0 | 44* | 4 | 0
O=C1c2ccccc2C(=O)N1c1nc(-c2cccs2)cs1 | 0 | -6 | 6 | 0
SMILES | GPR151 activ | TEAD-YAP block | MITF primary | FBW7 act
COc1cc(-c2nc(Nc3ccccc3F)c3ccccc3n2)cc(OC)c1OC | 0 | 32* | -1 | 0
c1ccc(N2CCN(c3nc(NCc4cccnc4)c4ncn(-c5ccsc5)c4n3)CC2)nc1 | -2 | 51* | 6 | 0
CNC(=O)c1ccccc1Nc1cc(Nc2ccc3c(c2)CC(=O)N3C)ncc1C(F)(F)F | -2 | 65* | -3 | 0
O=C(CN1CCCC1)Nc1c2c(nc3ccccc13)N(Cc1ccccc1)CC2 | 0 | 8 | 30 | 0
CCOC(=O)C1=CN(C(C)C)C=C(C(=O)OCC)C1c1ccccc1Br | 0 | -4 | -6 | 2.0*
COc1cc(-c2nc(Nc3ccccc3Cl)c3ccccc3n2)cc(OC)c1OC | 0 | 11 | 9 | 0
C=CCn1c(SCC(=O)Nc2ccccc2)nnc1-c1ccccc1O | -1 | 33* | -4 | 0
Cc1cnc(Nc2cccc(N(C)C)c2)nc1Nc1ccc2c(c1)OCO2 | 1 | 40* | 23 | 0
Cc1ccc2ncnc(NCCc3ccccc3)c2c1 | 1 | 50* | 11 | 0
COc1cc2nc(Nc3nc4ccccc4n3C)nc(Nc3cc(OC)c(OC)c(OC)c3)c2cc1OC | 2 | 28 | -9 | 0
COc1ccc(CCNc2ncnc3c2nc(-c2ccc(N4CCOCC4)nc2)n3C(C)C)cc1 | 1 | 59* | -2 | 0
Cc1ccc(C2=Nn3c(C)nnc3SC2)cc1 | 2 | 15 | -4 | 0
Nc1ccc2nc(-c3cnccn3)[nH]c2c1 | -4 | -33 | 33 | -1
COc1ccc(C(=O)N2CCN(Cc3ccc4c(c3)OCO4)CC2)cc1[N+](=O)[O-] | -1 | 45* | 20 | 1
CN(C)c1ccc2c3c(cccc13)C(=O)N(CCO)C2=O | -1 | -20 | -4 | 0
O=C1N[C@@H](Cc2cnc[nH]2)C(=O)N2CCN(C(=O)NC3CCCCC3)C[C@H]12 | 0 | 9 | -8 | 0
c1cncc(CCNc2ccc3ncc(-c4cc5ccccc5s4)n3n2)c1 | 0 | 73* | 14 | 0
Cc1ccc(/C(C#N)=C\c2ccc3c(c2)OCCO3)cc1 | -4 | 56* | -7 | 0
Cn1c(-c2ccc3c(c2)OCO3)cnc1NCc1ccc(C#N)cc1 | 2 | -6 | 39 | 0
CN(C)c1ccc(NC(=S)Nc2ccccc2)cc1 | -2 | -11 | -2 | -1
CS(=O)(=O)N(CC(=O)Nc1ccc(OCc2ccccc2)cc1)C1CCCCC1 | 0 | 9 | 15 | 0
Nc1nc(Nc2cnccn2)nc2c1ncn2-c1ccsc1 | -2 | 43* | 13 | 0
CC(Oc1cccc2ccccc12)C(=O)N/N=C/c1cc([N+](=O)[O-])ccc1O (stereo not given) | 2 | 37* | 19 | 0
COc1cc(C(=O)Nc2ccccc2)c2ccccc2n1 | 0 | 24 | 5 | 0
COc1cc(CNc2nccn3c(-c4ccc5ccccc5c4)cnc23)cc(OC)c1OC | -1 | -9 | 7 | 2.0*
SMILES | GPR151 activ | TEAD-YAP block | MITF primary | FBW7 act
Nc1ccc(C(=O)Nc2ccc3nc(NC(=O)C4CCCCC4)sc3c2)cc1 | 2 | 40* | 12 | 0
O=C1NC(O)(C(F)(F)F)C(=O)N1C1CCCCC1 (stereo not given) | 1 | 5 | 5 | 0
CN(C)c1ccc(/C=N/Nc2nc3ccccc3o2)cc1 | -4 | 55* | 13 | 0
CCn1c(SCC(=O)Nc2ccc([N+](=O)[O-])cc2)nnc1-c1ccc(O)cc1 | 0 | 50* | 4 | 1
Oc1ccc(/C=N/Nc2ncc(Br)cn2)c(O)c1 | -3 | -37 | 65* | -1
O=C(N/N=C/C=C/c1ccc([N+](=O)[O-])cc1)C(O)c1ccccc1 (stereo not given) | 0 | -9 | -2 | 0
O=C1CCCN1CCCNc1nc(-c2ccc(N3CCOCC3)nc2)nc2c1ncn2-c1ccccc1 | 1 | 48* | 5 | 0
CCCNc1nc(N2CCCC2CO)nc2c1ncn2-c1ccsc1 (stereo not given) | 0 | 37* | 8 | 0
Cc1nn2c(-c3ccccc3)csc2nc1=O | 2 | 10 | -7 | 0
C=CC(=O)Nc1ccc(Br)cc1 | -1 | 36* | 6 | 0
COc1ccc(C(=O)NCCc2c(C)[nH]c3ccc(OC(F)(F)F)cc23)cc1 | 1 | -3 | -1 | 0
NC1=NC(=O)C(Cc2cccc(C(F)(F)F)c2)S1 (stereo not given) | -2 | -9 | -4 | 0
